# NRP1-CendR mod – modulators of CendR peptide binding to NRP-1, primary screen, biochemical, fluorescence polarization, uHTS; inhibition, % at 25 µM; 360,000 compounds, 0.85% hits; FAM-RPARPAR peptide binding to NRP-1; Neuropilin-1 (Homo sapiens), O14786; AID 602438, 2012;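 active = inhibition or corrected inhibition above about 18%, plus a signal ratio from 0.5 to 1.5, limit read from the data, passing the limit was not always enough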
# PfM18AAP inh-1 – PfM18AAP inhibitors, malaria aminopeptidase, primary screen, biochemical, QFRET, recombinant enzyme; M18 aspartyl aminopeptidase (Plasmodium falciparum 3D7); H-Glu-NHMec fluorogenic cleavage; inhibition, % at 7.35 µM; 290,000 compounds, 1.2% hits; AID 1822, 2009;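 active = inhibition above the campaign mean inhibition over all tested compounds plus 3 SD, cut at about 28% in these data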;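 note: 0% = plate median of test compound wells and 100% = 2 mM ZnCl2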
# APOBEC3G inh – APOBEC3G DNA deaminase inhibitors, primary screen, biochemical, fluorescence, single-stranded DNA substrate, uHTS. DNA dC->dU-editing enzyme APOBEC-3G (Homo sapiens), Q9HC16. 330,000 compounds, 0.28% hits. recombinant A3G, ssDNA deamination FAM/TAMRA fluorescence. inhibition, % at 20 µM;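 active = inhibition of at least 40% at 20 µM, with no more than 30% in the related APOBEC3A deaminase screen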;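 note: plate controls were DMSO wells with A3G for no effect and wells lacking A3G enzyme for full effect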
# Target sequence (Q9HC16 whole entry, looked up): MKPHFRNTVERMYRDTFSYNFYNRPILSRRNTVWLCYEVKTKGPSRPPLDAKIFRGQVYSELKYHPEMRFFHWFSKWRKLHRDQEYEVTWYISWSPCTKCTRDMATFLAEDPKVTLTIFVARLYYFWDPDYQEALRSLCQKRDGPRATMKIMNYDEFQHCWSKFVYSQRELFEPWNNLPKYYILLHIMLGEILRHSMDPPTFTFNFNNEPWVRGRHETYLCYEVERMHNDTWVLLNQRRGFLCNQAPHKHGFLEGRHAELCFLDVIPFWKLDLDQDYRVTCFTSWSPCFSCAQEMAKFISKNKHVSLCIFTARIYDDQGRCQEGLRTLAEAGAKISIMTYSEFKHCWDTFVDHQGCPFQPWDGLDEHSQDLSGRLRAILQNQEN
# ALR H2O2 inh – inhibitors of human ALR sulfhydryl oxidase, primary screen, biochemical, H2O2 detection, HRP-luminol luminescence, single point | FAD-linked sulfhydryl oxidase ALR (Homo sapiens), P55789 | purified ALR, DTT oxidation | inhibition, % (no concentration beside the values) | 290,000 compounds, 3.8% hits | AID 485317, 2010;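 active = mean replicate inhibition above about 79%, with every replicate also reaching it, limit read from the data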
# Target sequence (P55789 whole entry, looked up): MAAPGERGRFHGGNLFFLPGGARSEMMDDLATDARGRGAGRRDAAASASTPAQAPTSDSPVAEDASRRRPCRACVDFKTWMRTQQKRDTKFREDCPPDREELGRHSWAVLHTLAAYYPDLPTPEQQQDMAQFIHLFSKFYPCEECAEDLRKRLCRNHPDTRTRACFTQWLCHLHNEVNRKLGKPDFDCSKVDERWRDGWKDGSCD
# CR mimetic SO – reduction of superoxide in aged yeast, primary screen, HTS; S. cerevisiae aged cells, superoxide DHE fluorescence; hits give low values; superoxide response (% of plate mean), % at 10 µM; 330,000 compounds, 0.18% hits;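 active = superoxide response under a set limit, about three screen SD below normal, cut at about 65% in these data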;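 note: yeast aged for seven days with compound at 30 °C before DHE staining; 100% = average MFI of all compound-treated wells on the plate with controls excluded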
# A3A deaminase – APOBEC3A ssDNA deaminase inhibitors, primary screen, selectivity assay for APOBEC3G inhibitor project, biochemical, FAM/TAMRA oligo cleavage fluorescence. recombinant A3A, FAM/TAMRA ssDNA deamination fluorescence. 330,000 compounds, 0.41% hits. DNA dC->dU-editing enzyme APOBEC-3A (Homo sapiens), P31941. inhibition, % at 20 µM;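 active = at least 40% inhibition at 20 µM here, with at most 30% in a related deaminase screen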;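 note: plate controls were A3A with DMSO for no effect and wells lacking A3A enzyme for full effect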
# PfM18AAP inh-2 – PfM18AAP inhibitors, malaria aminopeptidase, confirmation, biochemical, QFRET, recombinant enzyme, triplicate; shares compounds with PfM18AAP inh-1; H-Glu-NHMec fluorogenic cleavage; inhibition, % at 7.35 µM; 2,400 compounds, 28% hits; AID 2170, 2009;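 active = mean inhibition over replicate wells above the hit cutoff set for the earlier primary screen, cut at about 29% in these data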;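 note: 0% = median of test compound wells and 100% = 2 mM ZnCl2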
# CTSL1 confirm – cathepsin L1 inhibitors, retest, confirmation, counter-screen for PFM18AAP inhibitor project, biochemical, QFRET, triplicate; 2,400 tested, under 10 active; shares compounds with PfM18AAP inh-1; purified cathepsin L1, Z-Leu-Arg-MCA fluorescence; inhibition, % at 5.96 µM;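 active = average inhibition across replicates above the hit cutoff set in the earlier primary screen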;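 note: 0% = median of test compound wells and 100% = Z-Phe-Ala-diazomethylketone 1 µM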
# Active calls of the source: *; . = no result shown. The list is not random: actives were taken first. Their share in the collection is about 5.2%.
SMILES,NRP1-CendR mod,PfM18AAP inh-1,APOBEC3G inh,ALR H2O2 inh,CR mimetic SO,A3A deaminase,PfM18AAP inh-2,CTSL1 confirm
CC(C)(C)c1cc(CSC(=S)NC2CCS(=O)(=O)C2)c(Br)c(C(C)(C)C)c1 (stereo not given),0,2,-9,.,91,4,.,.
CC1(C)Cc2c(c(N3CCOCC3)nc3sc(C(=O)Nc4ccc(Cl)cc4)c(N)c23)CO1,2,40*,5,.,100,-4,0,-7
CCOC(=O)c1ccc(NC(=O)C2CC3CCC2C3)cc1 (stereo not given),13,.,-7,-2,99,-1,.,.
Cn1nc(C(=O)NNC(=O)COc2ccccc2)c2ccccc2c1=O,-6,44*,-9,-2,94,-3,32*,-4
CCCc1[nH]nc2c1C(c1ccc(OCCN3CCOCC3)c(OC)c1)C(C#N)=C(N)O2 (stereo not given),-17,9,-4,10,107,-1,.,.
COc1ccc(N2CCN(C(=O)CNC(=O)Cc3ccc(Cl)cc3)CC2)cc1,0,-10,-5,2,97,-2,.,.
Cc1c(C(=O)O)cccc1-c1ccc(/C=N/n2cnnc2)o1,-14,35*,11,.,93,34,-1,-3
Cc1ccc(S(=O)(=O)/N=C(\c2ccccc2)N(C)S(=O)(=O)c2ccc(C)cc2)cc1,1,8,-3,2,92,3,.,.
COc1cccc(OC)c1C(=O)NCCc1ccccc1,9,.,7,-2,103,-2,.,.
Cc1cc(=O)[nH]c2c(N=Nc3ccc(O)cc3)c(N)nn12,-35,61*,.,.,.,.,62*,6
Cc1ccc(N=C(NO)c2nonc2N)c(C)c1,15,34*,-8,74,78,-7,6,0
COc1cc(C)c(NC(=O)COc2cccc3c2OC(C)(C)C3)cc1OC,-2,.,0,.,104,0,.,.
O=C(/C=C1\NC2(CCCC2)Cc2ccccc21)C(=O)N/N=C/c1ccc(O)c(O)c1,0,64*,-4,35,98,2,37*,2
Cc1ccc(NS(=O)(=O)c2cc([N+](=O)[O-])ccc2NNC(=S)Nc2cc(C)ccc2C)c(C)c1,-51,39*,-6,-2,95,1,39*,0
Cc1oc(-c2ccc3c(c2)OCCO3)cc1C(=O)NC(CCC(=O)O)C(=O)O (stereo not given),-9,38*,7,21,103,5,-12,8
O=C1ON=C(c2ccccc2)/C1=C/c1ccc(O)c(O)c1,-8,60*,-8,.,100,-3,37*,-4
Fc1ccc(SCCc2ccncc2)cc1,-12,-3,-6,-3,89,0,.,.
CCc1ccc(NC(=O)Nn2cnnc2)cc1,1,55*,3,-6,97,-2,30*,-4
Cc1nc(NN)c2c3c(sc2n1)COC(C)(C)C3,-10,58*,-9,-1,102,-5,16,-7
O=C(CSc1nncc2ccccc12)Nc1ccc(F)cc1,6,-3,-3,-7,89,-3,.,.
C=CCNC(=S)NCCO,12,-7,-3,-14,81,-2,.,.
COc1ccc(NC(=S)Nn2cnnc2)c(OC)c1,44*,72*,-4,0,82,-3,80*,-3
Nc1ncnc(Sc2ncccn2)c1[N+](=O)[O-],6,34*,.,.,.,.,-90,2
COc1cc(NC(=O)NNC(=O)c2cc3occc3n2C)cc(OC)c1OC,-11,60*,-3,43,89,-3,30*,-1
CCc1nnc(-n2nc(C)cc2-c2ccccc2)n1N,2,5,5,-17,102,2,.,.
SMILES,NRP1-CendR mod,PfM18AAP inh-1,APOBEC3G inh,ALR H2O2 inh,CR mimetic SO,A3A deaminase,PfM18AAP inh-2,CTSL1 confirm
CCC(C)N(C)C1CCN(C(=S)Nc2cccc(SC)c2)CC1 (stereo not given),-1,41*,-7,-3,105,-1,-21,1
COc1cc2c(c(OC)c1O)C(=O)CO2,11,8,3,-18,99,3,.,.
Clc1ccc(-n2cccc2/C=N/n2cnnc2)cc1,-10,41*,3,-14,99,0,-22,-6
Cc1cc(C)c(NC(=O)CSc2nc3ccc(NC(=O)CSc4nnnn4Cc4ccccc4)cc3s2)c(C)c1,2,9,-7,-15,104,-3,.,.
COc1ccccc1NC(=O)c1sc2nc(N3CCOCC3)c3c(c2c1N)CCCC3,14,27,-4,.,118,-1,.,.
COc1ccc(O)c(/C=N/c2sc(C)c(C)c2C#N)c1,-206,42*,2,8,107,-1,-23,-1
O=C(C1=NN[C@@H]2C(=O)N(Cc3ccccc3)C(=O)[C@H]12)c1ccc([N+](=O)[O-])cc1,0,42*,-4,.,109,0,-3,8
C=CCn1c(=O)n(CCC#N)c(=O)n(CCC#N)c1=O,3,1,-5,1,109,-1,.,.
COc1ccccc1NS(=O)(=O)c1ccc2[nH]c(=O)[nH]c2c1,9,-1,-1,-8,109,0,.,.
CC(C)(C)NC(=S)Nc1ccc(Br)cc1,2,3,-5,3,80,-1,.,.
CCc1ccc(Nc2ccc(S(=O)(=O)N3CCOCC3)cc2[N+](=O)[O-])cc1,1,-11,6,.,113,3,.,.
CCN=c1scc(-c2cccs2)n1/N=C/c1cc(OC)ccc1O,-14,-11,.,.,98,.,.,.
